{"source": "PubChem BioAssay AID1347155", "about": "(National Center for Advancing Translational Sciences (NCATS), 2019)", "note": "Results filed as inconclusive are left out. A number with no mark means an inactive call. Activity calls are given as the source filed them. The call rests on the fitted dose curve; in most records, active means well fitted inhibition curve with a large enough effect; inconclusive means small, poorly fitted or top-dose-only effect; inactive means no such curve, though single readings can be large or run the other way. *1 amine or outer side, *2 acyl side, *3 side chain or, on linkers, in order; H or OH if unused. Where a SMILES comes first, the peptide text is derived from it. Bridges are numbered along the chain shown (N, C = ends). Roman numbers before positions name the chains, in order. [ ]: non-standard residue; d: D form. ξ: configuration not given here. Actinocin(9to1) = Cc1c2oc3c(C)ccc(C(=O)[*:1])c3nc-2c(C(=O)[*:2])c(N)c1=O; aThr = C[C@H](O)[C@H](N)C(=O)O; NMeV = CN[C@H](C(=O)O)C(C)C; ξNMeV = CNC(C(=O)O)C(C)C; ξV = CC(C)C(N)C(=O)O; Sar = CNCC(=O)O", "data": [{"tested_on": "Zika virus NS2B-NS3 protease (linked)", "assay": "Optimization screen NINDS Rhodamine qHTS for Zika virus inhibitors: Linked NS2B-NS3 protease assay", "conditions": "fluorogenic rhodamine substrate; series mostly up to 105 µM; activity change, negative = inhibition: at the top concentration", "text": "Avindra Nath, Ph.D., National Institute of Neurological Disorders and Stroke (NINDS), Bethesda, MD\nRadhakrishnan Padmanabhan, Ph.D., Georgetown University (GU), Washington D.C.\nZika Virus causes congenital defects, including microcephaly and is associated with Guillain-Barre syndrome, eningoencephalitis and myelitis in infected adult. […] Using a target-based approach, we hope to establish a screening paradigm to uncover novel, cell-active NS2B-NS3 protease (Zika Virus) specific inhibitors from NCATS' collection of small molecules using qHTS.\nFour assay panel was created to identify potential Zika Virus inhibitors. Namely, (1) GU unlinked NS2B-NS3 AMC tagged protease qHTS, (2) GU unlinked NS2B-NS3 Rhodamine tagged protease qHTS, (3) NINDS linked NS2B-NS3 AMC tagged protease qHTS, (4) NINDS linked NS2B-NS3 Rhodamine tagged protease qHTS. Active compounds were re-acquired and re-screened to confirm inhibition. Inhibitors were further screened against various confirmatory and counterscreens in dose response format.\nEarly Translation Branch (ETB)\nNational Center for Advancing Translational Sciences (NCATS), Rockville, MD\nNational Institute of Health (NIH), Bethesda, Maryland\nFor the linked assay, Nath lab (NINDS) provided the purified linked NS2B-NS3 protease which is consists of hydrophilic domain of NS2B linked to the NS3 protease domain by a flexible (-GGGGSGGGG-) linker. Control compound aprotinin is obtained from Thermo Scientific (#78432; Waltham, Massachusetts). Rhodamine110 substrate ([N-Cbz]-Nle-Lys-Arg-Arg-Rhod110-Arg-Arg-Lys-Nle-[N-Cbz]) was purchased from either Genscript or Bachem.\n1536-well Protease (Rhodamine110 Substrate) Assay:\nBriefly, 3 microL of enzyme (25 nM final concentration), in assay buffer (10 mM Tris-HCl pH 8.0 with 0.01% Tween 20) were dispensed into a 1,536-well solid-bottom black plate (Greiner Bio One, Monroe, NC). Twenty-three nL of compounds (final concentration range 7.28 nM to 114 microM) or control Aprotinin (final concentration range 3.47 nM to 114 microM) were transferred via Wako Pin-tool (Wako Automation, Richmond, VA). Samples were incubated (room temperature, protected from light) for 15 minutes followed by a 1 microL Rhodamine110 substrate addition (1.5 microM final concentration). Plates were then immediately read on a ViewLux High-throughput CCD imager (PerkinElmer, Waltham, MA) equipped with FITC fluorescence optics (480(20) nm excitation, 540(25) nm emission), then incubated (room temperature, protected from light) for 15 minutes (~15% conversion). The change in fluorescence intensity over the 15-minute reaction period was normalized against no-inhibitor and no-enzyme controls and the resulting percent inhibition data were fitted to a 4-parameter Hill equation. Aprotinin was used as intraplate control.", "values": [{"compound": "CC[C@@H](C)[C@H]1O[C@]2(CC[C@H]1C)C[C@@H]1C[C@@H](CC=C(C)[C@@H](O[C@H]3C[C@H](OC)[C@@H](O[C@H]4C[C@H](OC)[C@@H](O)[C@H](C)O4)[C@H](C)O3)[C@@H](C)C=CC=C3CO[C@@H]4[C@H](O)C(C)=C[C@@H](C(=O)O1)[C@]34O)O2", "Potency": "39.3 µM (active)"}, {"compound": "C[C@H]1O[C@@H](O[C@H]2[C@@H](O)C[C@H](O[C@H]3[C@@H](O)C[C@H](O[C@H]4CC[C@@]5(C)[C@H](CC[C@@H]6[C@@H]5C[C@@H](O)[C@]5(C)[C@@H](C7=CC(=O)OC7)CC[C@]65O)C4)O[C@@H]3C)O[C@@H]2C)C[C@H](O)[C@@H]1O", "activity change, negative = inhibition": "-1.02% [at 228 µM]"}, {"compound": "N[C@H](C(=O)O)c1ccc(O)cc1", "activity change, negative = inhibition": "-5.22%"}, {"compound": "CNC(=O)c1cc(Oc2ccc(NC(=O)Nc3ccc(Cl)c(C(F)(F)F)c3)cc2)ccn1", "Potency": "16 µM (active)"}, {"compound": "CC[C@@H]1O[C@]2(C=C[C@@H]1C)C[C@H]1C[C@H](CC=C(C)[C@@H](O[C@@H]3C[C@H](OC)[C@H](O[C@@H]4C[C@H](OC)[C@H](O)[C@H](C)O4)[C@H](C)O3)[C@@H](C)C=CC=C3CO[C@@H]4[C@@H](O)C(C)=C[C@@H](C(=O)O1)[C@]34O)O2", "activity change, negative = inhibition": "24.5% [at 48 µM]"}, {"compound": "O=C1c2cccc3c2[C@@H](CCC3)CN1[C@@H]1CN2CCC1CC2", "activity change, negative = inhibition": "0.103%"}, {"compound": "S=c1nc[nH]c2nc[nH]c12", "Potency": "inactive"}, {"compound": "CC(C)C[C@@H](NC(=O)[C@H](Cc1ccccc1)NC(=O)c1cnccn1)B(O)O", "activity change, negative = inhibition": "-11.7% [at 228 µM]"}, {"compound": "Nc1ncnc2c1ncn2[C@@H]1O[C@H](C[C@@H](N)CC[C@H](N)C(=O)O)[C@@H](O)[C@H]1O", "activity change, negative = inhibition": "3.64%"}, {"compound": "CC1OC(OC2C(O)CC(OC3C(O)CC(OC4CCC5(C)C(CCC6C5CC(O)C5(C)C(C7=CC(=O)OC7)CCC65O)C4)OC3C)OC2C)CC(O)C1O", "note": "(stereo not given)", "activity change, negative = inhibition": "8.89% [at 228 µM]"}, {"compound": "Cc1ccccc1CNc1ncnc2c1ncn2C1OC(CO)C(O)C1O", "note": "(stereo not given)", "activity change, negative = inhibition": "-2.08%"}, {"compound": "Cc1c2oc3c(C)ccc(C(=O)N[C@@H]4C(=O)N[C@@H](C(C)C)C(=O)N5CCC[C@@H]5C(=O)N(C)CC(=O)N(C)[C@@H](C(C)C)C(=O)O[C@H]4C)c3nc-2c(C(=O)N[C@@H]2C(=O)N[C@@H](C(C)C)C(=O)N3CCC[C@@H]3C(=O)N(C)CC(=O)N(C)[C@@H](C(C)C)C(=O)O[C@H]2C)c(N)c1=O", "note": "(I: [aThr]V[dP][Sar][NMeV] / II: [aThr]V[dP][Sar][NMeV]; ester I:1-I:C, II:1-II:C; linker I:N-II:N via Actinocin(9to1))", "activity change, negative = inhibition": "-4.07%"}, {"compound": "CCC(CC)(NC(=O)C(C)C)C(=O)N[C@@H](CCCN=C(N)N)C(=O)NC1(C(=O)NC(c2ccc(F)cc2)c2ccc(F)cc2)CCCC1", "activity change, negative = inhibition": "1.29%"}, {"compound": "Cc1c2oc3c(C)ccc(C(=O)N[C@@H]4C(=O)NC(C(C)C)C(=O)N5CCC[C@H]5C(=O)N(C)CC(=O)N(C)C(C(C)C)C(=O)O[C@@H]4C)c3nc-2c(C(=O)N[C@@H]2C(=O)NC(C(C)C)C(=O)N3CCC[C@H]3C(=O)N(C)CC(=O)N(C)C(C(C)C)C(=O)O[C@@H]2C)c(N)c1=O", "note": "(stereo not given in full) (I: T[ξV]P[Sar][ξNMeV] / II: T[ξV]P[Sar][ξNMeV]; ester I:1-I:C, II:1-II:C; linker I:N-II:N via Actinocin(9to1))", "activity change, negative = inhibition": "8.56%"}, {"compound": "CO[C@H]1C[C@H](O[C@@H]2/C(C)=C/C[C@@H]3C[C@@H](C[C@]4(CC[C@H](C)[C@@H](C5CCCCC5)O4)O3)OC(=O)[C@@H]3C=C(C)/C(=N/O)[C@H]4OC/C(=C\\C=C\\[C@@H]2C)[C@]43O)O[C@@H](C)[C@@H]1O", "activity change, negative = inhibition": "-47.8%"}, {"compound": "Cc1c2oc3c(C)ccc(C(=O)N[C@@H]4C(=O)N[C@H](C(C)C)C(=O)N5CCC[C@H]5C(=O)N(C)CC(=O)N(C)[C@@H](C(C)C)C(=O)O[C@@H]4C)c3nc-2c(C(=O)N[C@@H]2C(=O)N[C@H](C(C)C)C(=O)N3CCC[C@H]3C(=O)N(C)CC(=O)N(C)[C@@H](C(C)C)C(=O)O[C@@H]2C)c(N)c1=O", "note": "(I: T[dV]P[Sar][NMeV] / II: T[dV]P[Sar][NMeV]; ester I:1-I:C, II:1-II:C; linker I:N-II:N via Actinocin(9to1))", "Potency": "inactive"}, {"compound": "CC1O[C@@H](O[C@@H]2C(O)C[C@H](O[C@@H]3C(O)C[C@@H](OC4CC[C@@]5(C)C6CC(O)[C@@]7(C)C(C8=CC(=O)OC8)CC[C@@]7(O)C6CC[C@@H]5C4)OC3C)OC2C)CC(O)[C@H]1O", "note": "(stereo not given in full)", "activity change, negative = inhibition": "9.11%"}, {"compound": "CO[C@H]1C[C@@H](O[C@@H]2/C(C)=C/C[C@@H]3C[C@@H](C[C@]4(CC[C@H](C)[C@@H](C5CCCCC5)O4)O3)OC(=O)[C@@H]3C=C(C)/C(=N/O)[C@H]4OC/C(=C\\C=C\\[C@@H]2C)[C@]43O)O[C@@H](C)[C@H]1O", "Potency": "24.8 µM (active)"}, {"compound": "OC(c1cc(C(F)(F)F)nc2c(C(F)(F)F)cccc12)C1CCCCN1", "note": "(stereo not given)", "activity change, negative = inhibition": "6.78%"}, {"compound": "C[S+](CC[C@H](N)C(=O)O)C[C@H]1O[C@@H](n2cnc3c(N)ncnc32)[C@H](O)[C@H]1O", "note": "(stereo not given in full)", "activity change, negative = inhibition": "-26.9%"}]}]}
